# Source: the supplement of paper PMC4466140
# Legend:
# Experiment in all cases: SPOT peptide array binding signal intensity (averaged, normalized) (arbitrary units (background-subtracted, floor 0; scale differs between SH3 domains)); higher = stronger binding of the SH3 domain to the peptide
# AgAbp1 = molecular target: AgAbp1
# How it was run: (§1)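 Spot intensities were captured after detection with anti-GST antibody, an HRP-linked anti-mouse secondary and luminol, and quantified with Genespotter. The probes were GST-fused SH3 domains from four yeast species, produced in E. coli BL21(DE3), purified on glutathione Sepharose and incubated at 10 μg/ml overnight at 4°C on cellulose-bound synthetic 15-mer peptides with cysteines replaced by serines. Binding signal is the normalized, background-subtracted spot intensity averaged over replicates, and its arbitrary units differ between domains.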
# AgBbc1 = molecular target: AgBbc1
# How it was run: as §1
# AgBem1-D1 = molecular target: AgBem1-D1
# How it was run: as §1
# AgBzz1-D1 = molecular target: AgBzz1-D1
# How it was run: as §1
# AgBzz1-D2 = molecular target: AgBzz1-D2
# How it was run: as §1
# AgCyk3 = molecular target: AgCyk3
# How it was run: as §1
# AgFus1 = molecular target: AgFus1
# How it was run: as §1
# AgHof1 = molecular target: AgHof1
# How it was run: as §1
# AgHse1 = molecular target: AgHse1
# How it was run: as §1
# AgLsb1 = molecular target: AgLsb1
# How it was run: as §1
# AgLsb4 = molecular target: AgLsb4
# How it was run: as §1
# AgMyo5 = molecular target: AgMyo5
# How it was run: as §1
# AgNbp2 = molecular target: AgNbp2
# How it was run: as §1
# AgRvs167 = molecular target: AgRvs167
# How it was run: as §1
# AgSho1 = molecular target: AgSho1
# How it was run: as §1
# AgSla1-D1-D2 = molecular target: AgSla1-D1-D2
# How it was run: as §1
# AgSla1-D3 = molecular target: AgSla1-D3
# How it was run: as §1
# CaAbp1-D1 = molecular target: CaAbp1-D1
# How it was run: as §1
# CaAbp1-D2 = molecular target: CaAbp1-D2
# How it was run: as §1
# CaBbc1 = molecular target: CaBbc1
# How it was run: as §1
# CaBem1-D1 = molecular target: CaBem1-D1
# How it was run: as §1
# CaBzz1-D1 = molecular target: CaBzz1-D1
# How it was run: as §1
# CaBzz1-D2 = molecular target: CaBzz1-D2
# How it was run: as §1
# CaCyk3 = molecular target: CaCyk3
# How it was run: as §1
# CaFus1 = molecular target: CaFus1
# How it was run: as §1
# CaHof1 = molecular target: CaHof1
# How it was run: as §1
# CaHse1 = molecular target: CaHse1
# How it was run: as §1
# CaLsb1 = molecular target: CaLsb1
# How it was run: as §1
# CaLsb4 = molecular target: CaLsb4
# How it was run: as §1
# CaMyo5 = molecular target: CaMyo5
# How it was run: as §1
# CaNbp2 = molecular target: CaNbp2
# How it was run: as §1
# CaRvs167 = molecular target: CaRvs167
# How it was run: as §1
# CaRvs167-3 = molecular target: CaRvs167-3
# How it was run: as §1
# CaSho1 = molecular target: CaSho1
# How it was run: as §1
# CaSla1-D1-D2 = molecular target: CaSla1-D1-D2
# How it was run: as §1
# CaSla1-D3 = molecular target: CaSla1-D3
# How it was run: as §1
# ScAbp1 = molecular target: ScAbp1
# How it was run: as §1
# ScBbc1 = molecular target: ScBbc1
# How it was run: as §1
# ScBem1-D1 = molecular target: ScBem1-D1
# How it was run: as §1
# ScBzz1-D1 = molecular target: ScBzz1-D1
# How it was run: as §1
# ScBzz1-D2 = molecular target: ScBzz1-D2
# How it was run: as §1
# ScCyk3 = molecular target: ScCyk3
# How it was run: as §1
# ScFus1 = molecular target: ScFus1
# How it was run: as §1
# ScHof1 = molecular target: ScHof1
# How it was run: as §1
# ScHse1 = molecular target: ScHse1
# How it was run: as §1
# ScLsb1 = molecular target: ScLsb1
# How it was run: as §1
# ScLsb2 = molecular target: ScLsb2
# How it was run: as §1
# ScLsb3 = molecular target: ScLsb3
# How it was run: as §1
# ScLsb4 = molecular target: ScLsb4
# How it was run: as §1
# ScMyo3 = molecular target: ScMyo3
# How it was run: as §1
# ScMyo5 = molecular target: ScMyo5
# How it was run: as §1
# ScNbp2 = molecular target: ScNbp2
# How it was run: as §1
# ScPex13 = molecular target: ScPex13
# How it was run: as §1
# ScRvs167 = molecular target: ScRvs167
# How it was run: as §1
# ScSho1 = molecular target: ScSho1
# How it was run: as §1
# ScSla1-D1-D2 = molecular target: ScSla1-D1-D2
# How it was run: as §1
# ScSla1-D3 = molecular target: ScSla1-D3
# How it was run: as §1
# SpAbp1-D1 = molecular target: SpAbp1-D1
# How it was run: as §1
# SpBbc1 = molecular target: SpBbc1
# How it was run: as §1
# SpBzz1-D1 = molecular target: SpBzz1-D1
# How it was run: as §1
# SpBzz1-D2 = molecular target: SpBzz1-D2
# How it was run: as §1
# SpCyk3 = molecular target: SpCyk3
# How it was run: as §1
# SpHof1 = molecular target: SpHof1
# How it was run: as §1
# SpHof1-2 = molecular target: SpHof1-2
# How it was run: as §1
# SpHof1-3 = molecular target: SpHof1-3
# How it was run: as §1
# SpHse1 = molecular target: SpHse1
# How it was run: as §1
# SpLsb1 = molecular target: SpLsb1
# How it was run: as §1
# SpLsb4 = molecular target: SpLsb4
# How it was run: as §1
# SpMyo1 = molecular target: SpMyo1
# How it was run: as §1
# SpNbp2 = molecular target: SpNbp2
# How it was run: as §1
# SpPex13 = molecular target: SpPex13
# How it was run: as §1
# SpRvs167 = molecular target: SpRvs167
# How it was run: as §1
# SpSla1-D1-D2 = molecular target: SpSla1-D1-D2
# How it was run: as §1
# SpSla1-D3 = molecular target: SpSla1-D3
# How it was run: as §1
binder,measurement,setting,value
KWVRRPKLMTPLTFS,SPOT peptide array binding signal intensity,AgAbp1,205
same,SPOT peptide array binding signal intensity,AgBbc1,73.5
same,SPOT peptide array binding signal intensity,AgBem1-D1,169
same,SPOT peptide array binding signal intensity,AgBzz1-D1,25
same,SPOT peptide array binding signal intensity,AgBzz1-D2,8
same,SPOT peptide array binding signal intensity,AgCyk3,3
same,SPOT peptide array binding signal intensity,AgFus1,754
same,SPOT peptide array binding signal intensity,AgHof1,110
same,SPOT peptide array binding signal intensity,AgHse1,818
same,SPOT peptide array binding signal intensity,AgLsb1,495
same,SPOT peptide array binding signal intensity,AgLsb4,71
same,SPOT peptide array binding signal intensity,AgMyo5,≤ 0
same,SPOT peptide array binding signal intensity,AgNbp2,371
same,SPOT peptide array binding signal intensity,AgRvs167,8
same,SPOT peptide array binding signal intensity,AgSho1,185
same,SPOT peptide array binding signal intensity,AgSla1-D1-D2,275
same,SPOT peptide array binding signal intensity,AgSla1-D3,11.2
same,SPOT peptide array binding signal intensity,CaAbp1-D1,498
same,SPOT peptide array binding signal intensity,CaAbp1-D2,297
same,SPOT peptide array binding signal intensity,CaBbc1,192
same,SPOT peptide array binding signal intensity,CaBem1-D1,329
same,SPOT peptide array binding signal intensity,CaBzz1-D1,164
same,SPOT peptide array binding signal intensity,CaBzz1-D2,121
same,SPOT peptide array binding signal intensity,CaCyk3,45
same,SPOT peptide array binding signal intensity,CaFus1,1360
same,SPOT peptide array binding signal intensity,CaHof1,1.5
same,SPOT peptide array binding signal intensity,CaHse1,180
same,SPOT peptide array binding signal intensity,CaLsb1,7
same,SPOT peptide array binding signal intensity,CaLsb4,346
same,SPOT peptide array binding signal intensity,CaMyo5,11.5
same,SPOT peptide array binding signal intensity,CaNbp2,757
same,SPOT peptide array binding signal intensity,CaRvs167,162
same,SPOT peptide array binding signal intensity,CaRvs167-3,27.8
same,SPOT peptide array binding signal intensity,CaSho1,522
same,SPOT peptide array binding signal intensity,CaSla1-D1-D2,623
same,SPOT peptide array binding signal intensity,CaSla1-D3,264
same,SPOT peptide array binding signal intensity,ScAbp1,103
same,SPOT peptide array binding signal intensity,ScBbc1,23
same,SPOT peptide array binding signal intensity,ScBem1-D1,91.5
same,SPOT peptide array binding signal intensity,ScBzz1-D1,50.5
same,SPOT peptide array binding signal intensity,ScBzz1-D2,59
same,SPOT peptide array binding signal intensity,ScCyk3,64.5
same,SPOT peptide array binding signal intensity,ScFus1,1090
same,SPOT peptide array binding signal intensity,ScHof1,3.75
same,SPOT peptide array binding signal intensity,ScHse1,1650
same,SPOT peptide array binding signal intensity,ScLsb1,132
same,SPOT peptide array binding signal intensity,ScLsb2,15.5
same,SPOT peptide array binding signal intensity,ScLsb3,166
same,SPOT peptide array binding signal intensity,ScLsb4,32.5
same,SPOT peptide array binding signal intensity,ScMyo3,3.5
same,SPOT peptide array binding signal intensity,ScMyo5,5.25
same,SPOT peptide array binding signal intensity,ScNbp2,818
same,SPOT peptide array binding signal intensity,ScPex13,56.8
same,SPOT peptide array binding signal intensity,ScRvs167,121
same,SPOT peptide array binding signal intensity,ScSho1,1880
same,SPOT peptide array binding signal intensity,ScSla1-D1-D2,735
same,SPOT peptide array binding signal intensity,ScSla1-D3,161
same,SPOT peptide array binding signal intensity,SpAbp1-D1,289
same,SPOT peptide array binding signal intensity,SpBbc1,7
same,SPOT peptide array binding signal intensity,SpBzz1-D1,176
same,SPOT peptide array binding signal intensity,SpBzz1-D2,0.5
same,SPOT peptide array binding signal intensity,SpCyk3,7
same,SPOT peptide array binding signal intensity,SpHof1,158
same,SPOT peptide array binding signal intensity,SpHof1-2,17
same,SPOT peptide array binding signal intensity,SpHof1-3,450
same,SPOT peptide array binding signal intensity,SpHse1,666
same,SPOT peptide array binding signal intensity,SpLsb1,466
same,SPOT peptide array binding signal intensity,SpLsb4,500
same,SPOT peptide array binding signal intensity,SpMyo1,8.75
same,SPOT peptide array binding signal intensity,SpNbp2,558
same,SPOT peptide array binding signal intensity,SpPex13,217
same,SPOT peptide array binding signal intensity,SpRvs167,34.2
same,SPOT peptide array binding signal intensity,SpSla1-D1-D2,1.5
same,SPOT peptide array binding signal intensity,SpSla1-D3,62
RSLRKRPTSPSISGS,SPOT peptide array binding signal intensity,AgAbp1,197
same,SPOT peptide array binding signal intensity,AgBbc1,232
same,SPOT peptide array binding signal intensity,AgBem1-D1,118
same,SPOT peptide array binding signal intensity,AgBzz1-D1,62.5
same,SPOT peptide array binding signal intensity,AgBzz1-D2,63
same,SPOT peptide array binding signal intensity,AgCyk3,23
same,SPOT peptide array binding signal intensity,AgFus1,464
same,SPOT peptide array binding signal intensity,AgHof1,77
same,SPOT peptide array binding signal intensity,AgHse1,1610
same,SPOT peptide array binding signal intensity,AgLsb1,7
same,SPOT peptide array binding signal intensity,AgLsb4,326
same,SPOT peptide array binding signal intensity,AgMyo5,1
same,SPOT peptide array binding signal intensity,AgNbp2,724
same,SPOT peptide array binding signal intensity,AgRvs167,9.67
same,SPOT peptide array binding signal intensity,AgSho1,80.5
same,SPOT peptide array binding signal intensity,AgSla1-D1-D2,698
same,SPOT peptide array binding signal intensity,AgSla1-D3,3.5
same,SPOT peptide array binding signal intensity,CaAbp1-D1,1720
same,SPOT peptide array binding signal intensity,CaAbp1-D2,1730
same,SPOT peptide array binding signal intensity,CaBbc1,522
same,SPOT peptide array binding signal intensity,CaBem1-D1,57.5
same,SPOT peptide array binding signal intensity,CaBzz1-D1,86
same,SPOT peptide array binding signal intensity,CaBzz1-D2,94.5
same,SPOT peptide array binding signal intensity,CaCyk3,201
same,SPOT peptide array binding signal intensity,CaFus1,985
same,SPOT peptide array binding signal intensity,CaHof1,0.75
same,SPOT peptide array binding signal intensity,CaHse1,204
same,SPOT peptide array binding signal intensity,CaLsb1,≤ 0
same,SPOT peptide array binding signal intensity,CaLsb4,338
same,SPOT peptide array binding signal intensity,CaMyo5,6
PLRRTVMSLPGNHDI,SPOT peptide array binding signal intensity,SpBzz1-D2,7.25
same,SPOT peptide array binding signal intensity,SpCyk3,0.5
same,SPOT peptide array binding signal intensity,SpHof1,10
same,SPOT peptide array binding signal intensity,SpHof1-2,24.2
same,SPOT peptide array binding signal intensity,SpHof1-3,261
same,SPOT peptide array binding signal intensity,SpHse1,788
same,SPOT peptide array binding signal intensity,SpLsb1,2.25
same,SPOT peptide array binding signal intensity,SpLsb4,258
same,SPOT peptide array binding signal intensity,SpMyo1,2.5
same,SPOT peptide array binding signal intensity,SpNbp2,392
same,SPOT peptide array binding signal intensity,SpPex13,40
same,SPOT peptide array binding signal intensity,SpRvs167,48.8
same,SPOT peptide array binding signal intensity,SpSla1-D1-D2,1.5
same,SPOT peptide array binding signal intensity,SpSla1-D3,126
